In PubChem BioAssay AID2551 (National Center for Advancing Translational Sciences (NCATS), 2010):
Among all 310,000 compounds or so, about 17,000 (5.5%) were called active. About 11% were inconclusive and are not listed. Calls come from the whole dose curve; as a rule, active = well fitted inhibition curve with a large enough effect; inconclusive = small, poorly fitted or top-dose-only effect, or effect the other way; inactive = no such curve, though single readings can be large or run the other way. The entries come from a sample that favours actives as a whole.

The compounds below were run against Nuclear receptor ROR-gamma (Mus musculus) (UniProt P51450) (assay: qHTS for inhibitors of ROR gamma transcriptional activity). Conditions: Drosophila S2 Gal4-RORgamma UAS-luciferase reporter, 20 h; series mostly up to 53.6 µM; activity change, negative = inhibition: at the top concentration.
Sequence of Nuclear receptor ROR-gamma (Mus musculus) (P51450 whole entry, looked up, the tested form may be a part): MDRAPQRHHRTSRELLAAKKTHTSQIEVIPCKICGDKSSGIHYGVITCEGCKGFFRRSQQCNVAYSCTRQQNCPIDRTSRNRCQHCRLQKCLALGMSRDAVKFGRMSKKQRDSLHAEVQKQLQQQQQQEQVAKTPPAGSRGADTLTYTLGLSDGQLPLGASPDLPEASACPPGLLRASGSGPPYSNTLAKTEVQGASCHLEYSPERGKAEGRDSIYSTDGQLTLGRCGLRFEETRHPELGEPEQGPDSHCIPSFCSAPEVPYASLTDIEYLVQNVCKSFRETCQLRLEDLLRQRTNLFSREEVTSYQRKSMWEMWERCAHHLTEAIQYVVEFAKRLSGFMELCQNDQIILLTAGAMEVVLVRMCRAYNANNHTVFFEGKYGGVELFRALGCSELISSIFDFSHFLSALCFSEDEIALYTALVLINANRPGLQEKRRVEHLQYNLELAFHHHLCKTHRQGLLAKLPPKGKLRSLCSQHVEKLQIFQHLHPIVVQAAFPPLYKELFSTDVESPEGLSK
Outline: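 ROR gamma transcriptional activity was tracked as Gal4-UAS luciferase output in stably transfected Drosophila Schneider cells, with compound added 1 hr before 700 uM copper sulfate induction and a 20 hr ambient-temperature incubation.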
% is set by controls: 0 for no effect and ±100 for the full control effect; potency is the fitted concentration of half-maximal effect.
Note: nearly all actives have a fitted effect of over 60% in size.

SMILES	activity change, negative = inhibition	Potency
COc1ccc(-n2c(=O)[nH]c3cc(C(=O)NCCc4ccc(OC)c(OC)c4)ccc3c2=O)c(OC)c1	27.9% (inactive)	–
COc1c(C)cccc1C(=O)Nc1cc(Cl)ccc1N1CCOCC1	1.38% (inactive)	–
CC(=O)Nc1ccc(NC(=O)CN2CCCC(C)C2)c(Cl)c1 (configuration not stated)	27.2% (inactive)	–
CCC(CC)c1nnc(NC(=O)C2CCN(C(=O)c3ccco3)CC2)s1	35.8% (inactive)	–
Cc1cccc(-n2c(C)cc(/C=N/NC(N)=S)c2C)c1	–	3.55 µM (active)
Cc1ccccc1C(=O)OC1OC(=O)C(Cl)=C1Nc1ccccc1 (configuration not stated)	–	11.2 µM (active)
O=C(CCCN1C(=O)/C(=C\c2ccccc2)SC1=S)Nc1ccccc1O	-38.6% (inactive)	–
COc1ccc(Cl)cc1C(=O)NNC(=O)c1nc2nc(C)cc(C)n2n1	-7.86% (inactive)	–
O=C(Cc1ccccc1Cl)N1CCOCC1	4.98% (inactive)	–
Cc1cc(C)n(-c2ccc(NC(=O)C3CCCCN3C(=O)c3cccs3)cc2)n1 (configuration not stated)	-11.8% (inactive)	–
CC(=O)c1ccc(NC(=S)NC(=O)CC(C)C)cc1	–	12.6 µM (active)
S=c1nc2ccccc2c2nc(-c3cccnc3)[nH]n12	–	0.447 µM (active)
Cc1cc(C)c2nc(N(CCN(C)C)C(=O)/C=C/c3cccs3)sc2c1	-0.19% (inactive)	–
Cc1csc(=Nc2ccccc2)n1CCO	-7.52% (inactive)	–
Cc1[nH]nc(-c2ccc(OCc3cnn(-c4ccccc4)c3)cc2O)c1Oc1ccc(Cl)cc1	–	2.24 µM (active)
COc1ccc(C(=O)Nc2ccccc2C(=O)N/N=C/c2ccccc2OC)cc1	–	15.8 µM (active)
CCCCNC(=S)N/N=C1\CCCCc2ccccc21	–	2 µM (active)
COCC1CCN(C(=O)c2ccc3oc(Cc4ccccc4)nc3c2)C1 (configuration not stated)	8.76% (inactive)	–
COc1ccc(NS(=O)(=O)c2ccc(NC(=S)NC(=O)CC(C)C)cc2)cc1	-31.3% (inactive)	–
COC(CNC(=O)c1ccc2c(c1)ncn2-c1cc(C)cc(C)c1)OC	9.19% (inactive)	–
CSCCC(Nc1nc2ccccc2s1)C(=O)O (configuration not stated)	-22.4% (inactive)	–
CNC(=O)C(NC(=O)c1ccccc1)=C(C)C	4.05% (inactive)	–

SMILES	activity change, negative = inhibition	Potency
CCC1=NN(C(=O)Cc2ccc([N+](=O)[O-])cc2)C(O)(c2ccc(Br)cc2)C1 (configuration not stated)	–	11.2 µM (active)
CSc1sc(C(=O)NNC(=O)c2ccc(Cl)cc2)c2c1C=CCC2	-5.15% (inactive)	–
CCCCCCC(O)(CCN1CCCCC1)c1ccccc1 (configuration not stated)	-0.158% (inactive)	–
N=C1/C(=C/c2cccn2-c2cccc([N+](=O)[O-])c2)C(=O)N=C2SC=CN12	–	5.01 µM (active)
O=C1CCCc2c1nc(-c1cccc(Cl)c1)n2O	15.1% (inactive)	–
Cc1nn(-c2ccccn2)c2c1C(c1ccncc1)C1=C(CC(C)(C)CC1=O)N2 (configuration not stated)	-24.6% (inactive)	–
O=C(N/N=C/c1ccc(Br)o1)c1cncc(Br)c1	–	5.62 µM (active)
O=C(N/N=C/c1cc(Cl)cc([N+](=O)[O-])c1O)C(O)(c1ccccc1)c1ccccc1	–	1 µM (active)
COc1cc(S(=O)(=O)N2CCN=C2c2ccccc2)ccc1Cl	4.5% (inactive)	–
COc1ccccc1N1CCC(N2CCN(CC(C)(C)C)C(CCO)C2)CC1 (configuration not stated)	0.126% (inactive)	–
COc1cc2ccccc2cc1C(=O)Nc1ccccc1C	-19.4% (inactive)	–
C/C(=N\NC(=O)Cc1ccc(F)cc1)c1ccc(F)cc1	41.3% (inactive)	–
O=C(Nc1ccccc1N1CCCCC1)c1cccc(F)c1	-27.2% (inactive)	–
COc1ccc2cc(C(=O)O)n(CC(=O)c3ccccc3)c2c1	10.7% (inactive)	–
Cc1ccc(CN2CCNC(=O)C2CC(=O)NCc2csc(C(C)C)n2)cc1 (configuration not stated)	-11.2% (inactive)	–
CCOc1ccc(N(CC(=O)NCC2CCCO2)S(=O)(=O)c2ccc(C)cc2)cc1 (configuration not stated)	-1.53% (inactive)	–
Clc1ccc(-c2nc3ccccn3c2CN2CCSCC2)cc1	–	12.6 µM (active)
COc1ccc(CSc2nnnn2-c2ccc(C(=O)O)cc2)cc1	14.9% (inactive)	–
O=C(CSc1nc(C2CC2)nc2ccccc12)Nc1cccc(O)c1	15.2% (inactive)	–
CCC1S/C(=N/N=C/c2ccco2)NC1=O (configuration not stated)	–	1.26 µM (active)
COc1cc(OC)nc(S(C)(=O)=O)n1	-9.47% (inactive)	–
c1ccc2c(c1)OCC(c1nn3cnnc3s1)O2 (configuration not stated)	16.7% (inactive)	–

SMILES	activity change, negative = inhibition	Potency
CC(CCc1ccccc1)NC(=O)c1cnc(Cl)c(Cl)c1 (configuration not stated)	10.2% (inactive)	–
COc1ccc(S(=O)(=O)N(CC(=O)N/N=C/c2ccccc2C(=O)O)c2ccccc2OC)cc1	-9.74% (inactive)	–
Cc1cc(C)nc(N/N=C/c2ccncc2)n1	-20.5% (inactive)	–
CC(C)(C)NC(=O)C(=O)NN=C1CCCCCCC1	-6.76% (inactive)	–
O=C(NCC(=O)N1CCC2(CC1)NCCc1[nH]cnc12)c1ccc(Br)cc1	-10.7% (inactive)	–
CCOC(=O)c1c(-c2ccc(C)cc2)csc1/N=C(\C)C1=C(O)c2ccccc2C1=O	1.71% (inactive)	–
CN(Cc1ccc(F)cc1Cl)S(=O)(=O)c1cccs1	13.6% (inactive)	–
C/C(=N\Nc1nc(N2CCOCC2)nc(N2CCOCC2)n1)c1ccc([N+](=O)[O-])cc1	-4.91% (inactive)	–
Cc1ccnc(NS(=O)(=O)c2ccc(NC(=O)c3oc4ccccc4c3C)cc2)n1	44.6% (inactive)	–
CCN1CCN(c2sc(S(C)(=O)=O)nc2S(=O)(=O)c2ccc(Cl)cc2)CC1	-11.5% (inactive)	–
Cc1ccc(C(=O)NCCNC(=O)c2ccccc2)cc1	-8.02% (inactive)	–
CC(=O)Nc1ccc(S(=O)(=O)N(C)CC(=O)NCCC2=CCCCC2)cc1	-2.84% (inactive)	–
O=[N+]([O-])c1cc([N+](=O)[O-])c(Oc2cc(F)cc(F)c2F)cc1NN1CCCCC1	-2.04% (inactive)	–
COc1ccc(Cl)cc1C(=O)NNC(=S)NC(=O)/C=C/c1ccco1	–	3.98 µM (active)
CCOc1nc(NCCN2CCOCC2)nc(Nc2ccc(C)cc2)n1	2.46% (inactive)	–
Cc1ccc(NC(=O)Cn2nnc(C(=O)NCc3ccco3)c2N)c(C)c1	-22.2% (inactive)	–
Clc1ccc(-c2nnc(-c3ccccc3)nc2N2CCSCC2)cc1	1.66% (inactive)	–
CCOc1ccc(-c2noc(CCC(=O)NC3CCCC3)n2)cc1OC	13.1% (inactive)	–
O=C1CSc2ccc(S(=O)(=O)NCc3ccccc3)cc2N1	33.7% (inactive)	–
COc1ccccc1C(=O)N(Cc1ccc(C)o1)C1CCS(=O)(=O)C1 (configuration not stated)	15.5% (inactive)	–
Cc1nn(C)cc1S(=O)(=O)N1CCN(c2ccc(F)cc2)CC1	-15.6% (inactive)	–
COc1ccc(C(C)NC(=O)C23CC4CC(CC(C4)C2)C3)cc1 (configuration not stated)	7.13% (inactive)	–

SMILES	activity change, negative = inhibition	Potency
O=C(Cc1cccc2ccccc12)NCCC1=CCCCC1	11.1% [at 10 µM] (inactive)	–
Cc1ccc(-c2csc(N3CCN(c4cc5c(cc4Cl)nc(-c4ccncc4)n5CCOCCO)CC3)n2)cc1	-30.6% (inactive)	–
COc1ccc(CCC(C)N2CCc3ccccc3C2)cc1 (configuration not stated)	9.94% (inactive)	–
OC1CSc2nc3ccccc3n2C1 (configuration not stated)	2.37% (inactive)	–
COc1ccc2cc(S(=O)(=O)Nc3ccccn3)ccc2c1	-10.9% (inactive)	–
CCOC(=O)c1c(-c2ccccc2)oc2ccc(OCC(N)=O)cc12	61.5% (inactive)	–
Cc1cc(-c2n[nH]c(=S)n2-c2ccc(C)c(C)c2)no1	6.4% (inactive)	–
COc1ccc(C(C)NC(=O)C2CCCC2)cc1 (configuration not stated)	3.72% (inactive)	–
Cc1cccnc1NC(=O)c1cccc(S(=O)(=O)N2CCN(c3ccc(F)cc3)CC2)c1	-44% (inactive)	–
O=C(Nc1cccc(NC(=O)c2ccc(Br)cc2)c1)c1ccccc1	-13.1% (inactive)	–
O=C(NC(=S)N1CCCCC1c1cccnc1)c1ccccc1 (configuration not stated)	–	0.794 µM (active)
CC1(C)CC(=O)C=C(Nc2ccccc2)C1	14.2% (inactive)	–
Cc1nn(C(C)(C)C)c(OC(=O)CC(C)C)c1S(=O)(=O)c1ccccc1	3.7% (inactive)	–
CNC(=S)N1N=C(c2ccccc2)CC1c1ccc(Br)cc1 (configuration not stated)	–	11.2 µM (active)
CN1CCN(NC(=O)Nc2ccc(Br)cc2)CC1	16.6% (inactive)	–
Cc1ccc(CN2CCN(c3ncccn3)CC2)c(C)c1	18.7% (inactive)	–
Cc1cccc(-c2nc3ccccc3c(=O)n2NC(=O)Cc2ccc(Cl)cc2)c1	1.19% (inactive)	–
Cc1n[nH]c(=O)n1-c1ccc(C(C)C)cc1	0.121% (inactive)	–
CCC(C)N1C(=S)SC(C)(C)C1N(O)C(=O)NC1CCCCC1 (configuration not stated)	-15.4% (inactive)	–
CCC1Sc2ccc(S(=O)(=O)CCC(=O)NCc3cccs3)cc2NC1=O (configuration not stated)	20.9% (inactive)	–
Cc1cc(NC(=O)CSc2nnnn2-c2ccc(F)cc2)no1	-1.67% (inactive)	–
CC(C)(C)Nc1nc(-c2ccccn2)nc2ccccc12	–	1.41 µM (active)

SMILES	activity change, negative = inhibition	Potency
O=C(NCCOc1cccnc1)c1ccc(OC2CCN(Cc3ccccn3)CC2)cc1	-11.4% (inactive)	–
Cc1cc(=O)oc2c3c(cc(OCC(=O)NCc4ccccn4)c12)OC(C)(C)CC3	5.08% (inactive)	–
CC(C)OCCCNC(=O)CN1C(=O)/C(=C/c2ccccc2F)Oc2ccccc21	-0.186% (inactive)	–
CNC(=S)NNC(=O)c1cccn(Cc2ccccc2)c1=O	38.7% (inactive)	–
CCOc1ccc2nc(Nc3nc4ccc(NC(C)=O)cc4s3)sc2c1	–	3.16 µM (active)
COc1ccccc1C(=O)N/C(=C/c1ccc2c(c1)OCO2)C(=O)Nc1cccc(C(=O)O)c1	5.47% (inactive)	–
Cc1ccc(-n2ncc(C(=O)NC3CC3)c2C2CCN(C(=O)OC(C)(C)C)CC2)c(C)c1	0.982% (inactive)	–
CCOC(=O)c1c(C)[nH]c(=S)c(C#N)c1-c1ccccc1	–	12.6 µM (active)
Cc1nc2ccccc2n1CC(=O)N/N=C/c1cccs1	-16.8% (inactive)	–
COc1ccc(C(=O)NC2CC2)cc1OC1CCN(Cc2ccc(SC)cc2)CC1	-0.679% (inactive)	–
CC(=O)NCCn1c(SCC(=O)Nc2ccc(C)cc2)nc2ccccc2c1=O	8.63% (inactive)	–
COc1cc(CN2CCCC(C(=O)c3ccc(SC)cc3)C2)cc(Cl)c1O (configuration not stated)	-3.37% [at 1.91 µM] (inactive)	–
O=C(NCc1cccs1)c1ccc(Br)o1	5.95% (inactive)	–
CCOCCCNc1nc(-c2ccccc2)nc2ccccc12	24.9% [at 1.91 µM] (inactive)	–
CSc1ccc(S(=O)(=O)N2CCC(C(=O)NCc3ccncc3)CC2)cc1	18.3% (inactive)	–
Cc1[nH]c(C)c(S(=O)(=O)N2CCN(c3cccc(C(F)(F)F)c3)CC2)c1C(=O)N1CCCC1	-17.9% (inactive)	–
N#CC1=C(N)Oc2[nH]c(=S)[nH]c(=O)c2C12C(=O)Nc1ccccc12 (configuration not stated)	-0.0554% (inactive)	–
COCCn1c(N)c(NCc2ccccc2)c(=O)[nH]c1=O	-16% (inactive)	–
CCNC(=S)N(CCc1c(C)[nH]c2ccc(C)cc12)Cc1ccco1	–	11.2 µM (active)
